Experimental findings from PubChem BioAssay (NCATS) are described below.

Records with an inconclusive call do not appear. The source made the active and inactive calls. Unless noted, the call rests on the fitted dose curve; in most records, active means well fitted curve in the direction sought with a large enough effect; inconclusive means small, poorly fitted or top-dose-only effect, or another doubt; inactive means no such curve, though single readings can be large; an effect the other way counts as inactive or inconclusive.

Experiment [1] concerns the target Lysosomal acid glucosylceramidase (Homo sapiens) (UniProt P04062). Nature of the experiment: Glucocerebrosidase-p2 (AID 348; in the data active means potency below about 10 µM; further: potency means the concentration at half of the fitted maximal effect). Conditions: purified GBA, blue fluorogenic substrate, 40 min. In a few lines: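 Normal human glucocerebrosidase (0.2 nM) with blue fluorogenic substrate (80 uM final) in citrate/phosphate pH 5.9 with 10mM sodium taurocholate, 0.01% tween-20; 40 min RT, NaOH/glycine stop; fluorescence Ex 365/Em 440; AC50 from a titration from 0.6 nM upwards.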

The nature of experiment [2]: AP1 Signaling Pathway (AID 357; active means well fitted curve in either direction with a large enough effect, not every such curve was filed as active;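 further: ME-180 reporter cells stimulated with EGF at its EC50 level; on the % scale 0 is the no-effect control and ±100 the full control effect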). Conditions: ME-180 AP-1-bla reporter, EGF-induced, beta-lactamase ratio, 5 h; at 7.69 µM (top of the series) unless noted. In a few lines:
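Cells are seeded overnight, exposed to compound titrations and an EC50 level of EGF for 5 hours at 37 °C, then loaded with CCF4 dye for 2.5 hours. Beta-lactamase activity under the AP-1 element is read as a blue/green ratio.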

Experiment [3] has as its target Cytochrome P450 1A2 (Homo sapiens) (UniProt P05177). Kind of experiment: p450-cyp1a2 (AID 410; calls by dose curve; further: potency means the concentration at half of the fitted maximal effect). Conditions: recombinant CYP1A2, luciferin-ME demethylation, luminescence; series mostly up to 57 µM. Put shortly:
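20nM CYP1A2, 100uM Luciferin-ME (=Km), 100mM KPO4; cpd 10 min RT; +NADPH regen, 60 min RT; stop/detect 20 min; luminescence. Normalized to furafylline 57 uM = full inhibition.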

A short description of experiment [4]: NFAT Signaling Pathway (AID 444; active means well fitted curve in either direction with a large enough effect, not every such curve was filed as active;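 further: carbachol stimulus at about its EC50 of 1 µM final; on the % scale 0 is the no-effect control and ±100 the full control effect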). The following applies: Jurkat NFAT-bla M1, carbachol, beta-lactamase ratio, 5 h; at 7.69 µM (top of the series) unless noted. In a few lines: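 Jurkat cells carrying an NFAT-driven β-lactamase reporter and co-transfected muscarinic M1 receptor were treated with compound plus carbachol (1 uM final, an EC50 level) for 5 h at 37 °C. CCF4 loading followed for 1 h at RT; 460/530 nm ratio gave %activity.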

Experiment [5] in a line: Stat Signaling Pathway (AID 446; active means well fitted curve in either direction with a large enough effect, not every such curve was filed as active;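 further: ME-180 cervical cancer cells given 40 pM IL-6 alongside compound; SIE-controlled beta-lactamase reporter measured as 460/530 nm FRET emission ratio; on the % scale 0 is the no-effect control and ±100 the full control effect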). Conditions: ME-180 SIE beta-lactamase reporter, IL-6 stimulated, 5 h; at 7.69 µM (top of the series) unless noted. Put shortly:
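Compound effects on IL-6-induced STAT reporter activity were measured in ME-180 cells. After overnight culture, cells were co-treated with 40 pM IL-6 for 5 hrs before beta-lactamase substrate loading at room temperature.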

Experiment [6] deals with Glucocorticoid receptor (Homo sapiens) (UniProt P04150). Kind of experiment: GR-GFP Redistribution (AID 450;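 active means compounds whose dose series gives a full or clear partial fitted curve of increased nuclear translocation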; further: potency means the concentration at half of the fitted maximal effect). Conditions: U2OS GR-GFP nuclear translocation, laser cytometry, 2 h.
Sequence of Glucocorticoid receptor (Homo sapiens) (P04150 whole entry, looked up, the tested form may be a part): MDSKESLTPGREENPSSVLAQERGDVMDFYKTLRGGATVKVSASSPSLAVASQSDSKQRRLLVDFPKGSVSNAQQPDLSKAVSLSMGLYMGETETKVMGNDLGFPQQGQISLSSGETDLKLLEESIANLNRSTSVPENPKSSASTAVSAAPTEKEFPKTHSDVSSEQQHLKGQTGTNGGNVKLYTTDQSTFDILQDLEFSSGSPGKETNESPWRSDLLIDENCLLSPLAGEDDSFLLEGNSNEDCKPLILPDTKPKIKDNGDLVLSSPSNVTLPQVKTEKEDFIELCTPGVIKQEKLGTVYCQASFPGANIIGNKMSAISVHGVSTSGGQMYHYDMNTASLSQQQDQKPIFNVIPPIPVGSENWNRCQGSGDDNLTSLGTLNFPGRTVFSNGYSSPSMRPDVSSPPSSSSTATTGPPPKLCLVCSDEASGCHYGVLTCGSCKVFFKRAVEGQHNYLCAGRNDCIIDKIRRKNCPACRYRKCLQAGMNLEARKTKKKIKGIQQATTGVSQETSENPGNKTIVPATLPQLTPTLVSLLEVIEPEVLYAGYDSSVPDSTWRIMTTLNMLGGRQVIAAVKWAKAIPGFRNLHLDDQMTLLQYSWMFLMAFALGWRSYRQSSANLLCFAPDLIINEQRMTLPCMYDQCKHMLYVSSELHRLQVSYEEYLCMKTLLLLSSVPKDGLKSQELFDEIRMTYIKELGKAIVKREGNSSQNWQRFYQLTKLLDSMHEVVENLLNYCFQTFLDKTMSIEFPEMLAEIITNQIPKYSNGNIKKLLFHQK
For experiment [7] the target is unchanged. Kind of experiment: GR-EFC Redistribution (AID 451; calls by dose curve; further: potency means the concentration at half of the fitted maximal effect). Conditions: CHO-K1 GR-EFC translocation, beta-gal luminescence, 2 h. In a few lines: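 CHO-K1 cells stably expressing nuclear-localized β-gal enzyme acceptor and GR fused C-terminally to the enzyme donor fragment; ligand-driven nuclear translocation restores β-gal by complementation. Compounds titrated up to 46 uM final, 2 h at 37 °C; luminescence read.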

Experiment [8] concerns the target Mitogen-activated protein kinase 10 (Mus musculus) (UniProt Q61831). Nature of the experiment: JNK3 AlphaScreen Assay (AID 530; active means well fitted curve in either direction with a large enough effect, not every such curve was filed as active;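 further: kinase came from lysate of stimulated human HepG2 cells; signal reports phosphorylation of biotinylated GST-cJun 1-79 at Ser73 with 10 µM ATP; on the % scale 0 is the no-effect control and ±100 the full control effect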). Conditions: JNK3 lysate, c-Jun phosphorylation; series mostly up to 57.1 µM. In a few lines:
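Biotinylated GST-cJun(1-79) served as substrate for JNK3 in HepG2 lysates stimulated with IL-1beta and TNF-alpha. ATP was 10 uM final, pH 7.6. Ser73 phosphorylation was quantified by AlphaScreen (680 nm excitation).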

For experiment [9], the target named is Cytochrome P450 3A4 (Homo sapiens) (UniProt P08684). Kind of experiment: qHTS Assay for Inhibitors and Substrates of Cytochrome P450 3A4 (AID 884). Further: potency means the concentration at half of the fitted maximal effect; nearly all actives have a fitted effect of over 50% in size. Conditions: recombinant CYP3A4, Luciferin-PPXE luminescence; series mostly up to 57.1 µM. Put shortly:
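Luminescent readout of luciferin produced by CYP3A4 (20 nM) dealkylation of Luciferin-PPXE, 25 uM (its KM). NADPH-driven reaction ran 60 min at RT after 10 min compound preincubation; data scaled to 57 uM ketoconazole as 100% inhibition.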
(In general: In qHTS, concentration-response curves come from the screen itself.)

The target is the same in experiment [10]. Nature of the experiment: qHTS Assay for Activators of Cytochrome P450 3A4 (AID 885). Further: nearly all actives have a fitted effect of over 65% in size. The following applies: recombinant CYP3A4, Luciferin-PPXE luminescence, 60 min; series mostly up to 57.1 µM. In a few lines:
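CYP3A4 activity: Luciferin-PPXE O-dealkylation, 25uM substrate, 200mM KPO4, RT throughout. Read-out is luciferase luminescence; higher values reflect activation.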

A short description of experiment [11]: Confirmation and Secondary Assay for Modulators of Hemoglobin Beta Chain Splicing at IVS2 654 locus (AID 910).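 Further: per-well total GFP intensity by laser scanning cytometry after 2-day treatment; % of control where 0% means no effect.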 The following applies: HeLa EGFP-654 splicing reporter, GFP fluorescence, 48 h; series mostly up to 38.3 µM. Put shortly: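 HeLa cells stably carrying EGFP interrupted by mutant beta-globin IVS2-654 intron (CMV-driven) were treated with compound for 2 days at 37C; corrected splicing was scored as total peak GFP intensity per well (488 nm excitation, 500-520 nm emission).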

Experiment [12] can be described thus: Confirmation and Secondary Assay for Modulators of Hemoglobin Beta Chain Splicing at IVS2 705 locus (AID 930).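 Further: HeLa cells stably expressing the EGFP-705 splicing reporter; % of control where 0% means no effect.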 The following applies: HeLa EGFP-705 splicing reporter, GFP fluorescence, 48 h; series mostly up to 38.3 µM. Put shortly: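 Assay measures total GFP intensity per well in HeLa EGFP-705 cells after 2 days with compound; mis-splicing normally truncates EGFP, so fluorescence indicates corrected splicing.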

A short description of experiment [13]: qHTS Assay for Lipid Storage Modulators (AID 1519; calls by dose curve). Conditions: Drosophila S3 cells, BODIPY lipid droplet/cell ratio, laser cytometry, cells loaded with oleic acid; for activity change, negative = inhibition: at 57.5 µM (top of the series). In a few lines:
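Cells seeded at 5,000 per well were treated with compounds over a concentration series and loaded with oleic acid (400 uM, as added). Lipid droplet fluorescence (488 nm excitation, 500-530 nm channel) was read by laser-scanning cytometry and normalized to 20 uM Triacsin C.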

The target in experiment [14] is Ubiquitin carboxyl-terminal hydrolase 1 (Homo sapiens) (UniProt O94782). Kind of experiment: Inhibitors of USP1/UAF1: Pilot qHTS (AID 504865). Further: nearly all actives have a fitted effect of over 35% in size. Further: potency means the concentration at half of the fitted maximal effect. The following applies: purified USP1/UAF1, Ub-rhodamine cleavage fluorescence; series mostly up to 54.9 µM. In a few lines:
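1nM USP1/UAF1 + cpd, 15 min RT; start w/ Ub-Rho 150nM final; kinetic FL 480/540 nm, 6 reads q60 s. Buffer 50mM HEPES pH 7.8, 0.5mM EDTA, 1mM TCEP, 0.01% Tween-20, 0.1 mg/ml BSA.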

Experiment [15] can be described thus: Primary qHTS for small molecule stabilizers of the endoplasmic reticulum resident proteome: Secreted ER Calcium Modulated Protein (SERCaMP) assay (AID 1508630). Further: on the % scale 0 is the no-effect control and ±100 the full control effect. Conditions: SH-SY5Y GLuc-SERCaMP (Gaussia luciferase released on ER calcium loss) secretion, thapsigargin, luminescence; series mostly up to 38.4 µM. In a few lines:
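The SH-SY5Y reporter protocol was run at 3 concentrations up to 38.3 uM (primary) or 11 concentrations (follow-up): 16 h compound, 100 nM thapsigargin for 4 h, then extracellular luciferase luminescence.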

For experiment [16], the target named is 3',5'-cyclic-AMP phosphodiesterase 4B (Homo sapiens) (UniProt Q07343). Nature of the experiment: qHTS Assay for Inhibitors of PDE-IV (AID 607; active means well fitted activation curve with a large enough effect in the main read-out, with a control signal flat, not every such curve was filed as active; further: % of control where 0% means no effect). Conditions: HEK293 ACTOne CNG channel cells, membrane potential fluorescence; series mostly up to 22.9 µM. Put shortly:
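ACTOne HEK293 cells carry a modified cAMP-gated CNG channel and express endogenous PDE4; plated 1000 cells/well, compounds up to 22.9 uM final. Membrane-potential dye fluorescence (ex 535/em 590) was read; parental cells received 10 uM forskolin + 100 uM RO 20-1724.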

Experiment [17] can be described thus: qHTS Assay for Identification of Small Molecule Agonists for Hypoxia Response Element Signaling Pathway (AID 914; active means well fitted activation curve with a large enough effect in the signal ratio, with a control signal flat, not every such curve was filed as active; the % refers to the signal ratio; further: potency means the concentration at half of the fitted maximal effect). The following applies: ME-180 (cervical carcinoma) HRE-bla reporter, beta-lactamase ratio, CoCl2, 17 h; activation: stronger effect = higher value. Put shortly: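 Compounds in a titration series were added to ME-180 reporter cells alongside an EC50 level of CoCl2. After 17 hours, beta-lactamase activity was read as the 460nm/530nm emission ratio of CCF4, giving AC50 values.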

The target of experiment [18] is Cytochrome P450 2C19 (Homo sapiens) (UniProt P33261). Nature of the experiment: qHTS Assay for Inhibitors and Substrates of Cytochrome P450 2C19 (AID 899). Further: potency means the concentration at half of the fitted maximal effect; nearly all actives have a fitted effect of over 60% in size. Conditions: recombinant CYP2C19, luciferin-H EGE luminescence; series mostly up to 57.1 µM. In a few lines: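 Human CYP2C19 (5nM) with Luciferin-H EGE at 10uM (its KM) in 50mM KPO4 was preincubated with compound for 10 min at 37C. NADPH regeneration started a 60 min 37C reaction. Luciferin was read by luminescence, normalized to 57uM ketoconazole.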
Sequence of Cytochrome P450 2C19 (Homo sapiens) (P33261 whole entry, looked up): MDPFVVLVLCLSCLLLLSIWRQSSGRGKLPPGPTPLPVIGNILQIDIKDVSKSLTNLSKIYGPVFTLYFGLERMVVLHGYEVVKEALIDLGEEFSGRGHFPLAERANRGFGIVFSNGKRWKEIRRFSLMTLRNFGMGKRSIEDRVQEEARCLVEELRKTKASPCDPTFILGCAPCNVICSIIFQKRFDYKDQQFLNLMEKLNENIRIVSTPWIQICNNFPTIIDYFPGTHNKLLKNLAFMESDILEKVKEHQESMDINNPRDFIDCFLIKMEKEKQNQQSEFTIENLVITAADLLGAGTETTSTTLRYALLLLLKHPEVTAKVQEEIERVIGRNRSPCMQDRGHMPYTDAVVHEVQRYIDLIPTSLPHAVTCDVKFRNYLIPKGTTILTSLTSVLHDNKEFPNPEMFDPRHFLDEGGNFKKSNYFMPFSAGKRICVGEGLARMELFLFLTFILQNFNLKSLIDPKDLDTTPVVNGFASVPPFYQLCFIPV

Setting [19] is: measured here: cell count channel max response.
[20] abbreviates: measured here: lipid channel max response.

Sequence of Lysosomal acid glucosylceramidase (Homo sapiens) (P04062 whole entry, looked up): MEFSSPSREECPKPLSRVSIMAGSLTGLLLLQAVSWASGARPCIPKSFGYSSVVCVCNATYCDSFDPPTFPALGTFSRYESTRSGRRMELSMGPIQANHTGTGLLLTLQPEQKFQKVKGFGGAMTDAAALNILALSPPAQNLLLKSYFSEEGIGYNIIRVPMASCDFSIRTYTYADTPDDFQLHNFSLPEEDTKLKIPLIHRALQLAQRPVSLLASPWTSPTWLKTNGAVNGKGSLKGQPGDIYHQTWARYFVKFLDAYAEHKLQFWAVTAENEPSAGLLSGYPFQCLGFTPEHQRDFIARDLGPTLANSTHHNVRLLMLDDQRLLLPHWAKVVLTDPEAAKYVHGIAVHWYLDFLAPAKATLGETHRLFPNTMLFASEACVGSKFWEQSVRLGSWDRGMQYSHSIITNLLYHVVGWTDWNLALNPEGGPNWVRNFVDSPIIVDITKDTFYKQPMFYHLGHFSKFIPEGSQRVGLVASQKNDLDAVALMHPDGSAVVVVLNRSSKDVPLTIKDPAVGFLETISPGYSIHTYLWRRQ
Sequence of Cytochrome P450 1A2 (Homo sapiens) (P05177 whole entry, looked up): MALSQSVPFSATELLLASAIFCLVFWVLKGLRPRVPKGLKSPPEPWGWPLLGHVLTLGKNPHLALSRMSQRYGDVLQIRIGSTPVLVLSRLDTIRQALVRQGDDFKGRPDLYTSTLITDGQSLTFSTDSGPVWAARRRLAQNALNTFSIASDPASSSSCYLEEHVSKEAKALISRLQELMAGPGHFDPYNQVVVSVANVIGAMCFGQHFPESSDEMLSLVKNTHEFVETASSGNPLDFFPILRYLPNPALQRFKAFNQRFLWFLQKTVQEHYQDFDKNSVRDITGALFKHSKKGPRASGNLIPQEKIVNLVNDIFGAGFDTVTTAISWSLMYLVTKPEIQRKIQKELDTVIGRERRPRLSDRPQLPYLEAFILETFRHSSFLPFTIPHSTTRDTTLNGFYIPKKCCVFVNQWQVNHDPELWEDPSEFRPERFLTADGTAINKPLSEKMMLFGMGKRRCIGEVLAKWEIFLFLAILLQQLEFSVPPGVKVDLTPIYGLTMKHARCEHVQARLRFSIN
Sequence of Ubiquitin carboxyl-terminal hydrolase 1 (Homo sapiens) (O94782 whole entry, looked up): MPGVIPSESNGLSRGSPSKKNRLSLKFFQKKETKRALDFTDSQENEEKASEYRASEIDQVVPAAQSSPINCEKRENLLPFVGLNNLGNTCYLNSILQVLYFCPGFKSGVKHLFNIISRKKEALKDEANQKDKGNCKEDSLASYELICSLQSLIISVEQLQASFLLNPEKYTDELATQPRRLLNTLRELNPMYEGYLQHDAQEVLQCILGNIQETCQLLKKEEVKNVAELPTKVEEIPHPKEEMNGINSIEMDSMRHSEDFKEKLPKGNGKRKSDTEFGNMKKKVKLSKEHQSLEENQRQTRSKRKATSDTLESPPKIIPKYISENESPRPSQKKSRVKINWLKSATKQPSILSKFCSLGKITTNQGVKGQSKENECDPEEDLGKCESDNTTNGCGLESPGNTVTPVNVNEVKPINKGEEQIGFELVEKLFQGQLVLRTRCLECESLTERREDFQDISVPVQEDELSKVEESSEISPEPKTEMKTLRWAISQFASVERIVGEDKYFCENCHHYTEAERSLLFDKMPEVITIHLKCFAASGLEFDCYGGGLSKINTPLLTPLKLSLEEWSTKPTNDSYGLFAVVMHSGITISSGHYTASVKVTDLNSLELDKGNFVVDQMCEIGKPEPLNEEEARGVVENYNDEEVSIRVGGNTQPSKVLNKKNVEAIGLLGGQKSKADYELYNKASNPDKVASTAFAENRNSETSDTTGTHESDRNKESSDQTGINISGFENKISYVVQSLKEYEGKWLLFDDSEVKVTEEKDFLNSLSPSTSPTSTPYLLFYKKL
Sequence of Cytochrome P450 3A4 (Homo sapiens) (P08684 whole entry, looked up): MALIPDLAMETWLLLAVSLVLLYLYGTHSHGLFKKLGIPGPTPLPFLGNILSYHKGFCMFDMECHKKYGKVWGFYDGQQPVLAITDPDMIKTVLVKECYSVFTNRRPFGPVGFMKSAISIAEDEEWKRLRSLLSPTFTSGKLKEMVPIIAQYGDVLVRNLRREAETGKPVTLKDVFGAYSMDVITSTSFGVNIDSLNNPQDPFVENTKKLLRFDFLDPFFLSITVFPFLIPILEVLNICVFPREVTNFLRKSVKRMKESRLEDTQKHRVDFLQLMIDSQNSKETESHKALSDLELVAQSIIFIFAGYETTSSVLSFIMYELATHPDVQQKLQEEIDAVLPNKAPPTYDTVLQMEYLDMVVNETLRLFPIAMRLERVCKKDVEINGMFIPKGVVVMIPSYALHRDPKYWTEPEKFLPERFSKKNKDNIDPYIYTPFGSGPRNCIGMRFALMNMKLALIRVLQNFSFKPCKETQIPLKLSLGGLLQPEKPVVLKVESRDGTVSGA
Sequence of 3',5'-cyclic-AMP phosphodiesterase 4B (Homo sapiens) (Q07343 whole entry, looked up): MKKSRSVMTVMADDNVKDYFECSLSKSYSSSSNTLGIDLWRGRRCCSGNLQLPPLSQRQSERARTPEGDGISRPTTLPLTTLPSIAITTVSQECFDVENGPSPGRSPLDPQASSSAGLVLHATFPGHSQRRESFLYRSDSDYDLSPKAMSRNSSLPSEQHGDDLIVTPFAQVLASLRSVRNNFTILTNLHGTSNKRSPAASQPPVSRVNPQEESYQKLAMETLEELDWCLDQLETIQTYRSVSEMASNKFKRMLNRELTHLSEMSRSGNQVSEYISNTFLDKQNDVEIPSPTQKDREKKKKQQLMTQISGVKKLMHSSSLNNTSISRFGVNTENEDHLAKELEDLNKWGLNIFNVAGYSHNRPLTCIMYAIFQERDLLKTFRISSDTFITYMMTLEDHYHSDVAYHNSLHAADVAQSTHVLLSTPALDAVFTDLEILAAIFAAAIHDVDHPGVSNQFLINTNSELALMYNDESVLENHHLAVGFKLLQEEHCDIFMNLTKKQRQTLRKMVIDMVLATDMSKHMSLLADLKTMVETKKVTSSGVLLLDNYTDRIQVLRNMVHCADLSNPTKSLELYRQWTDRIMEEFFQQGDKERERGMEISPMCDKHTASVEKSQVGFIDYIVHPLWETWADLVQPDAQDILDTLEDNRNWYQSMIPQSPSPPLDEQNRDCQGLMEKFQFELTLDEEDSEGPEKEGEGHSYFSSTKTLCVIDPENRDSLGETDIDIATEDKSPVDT

For `COc1ccccc1-c1cc(NCc2cccnc2)ncn1`, the Potency in experiment [1] was > 11.4 µM (inactive); in experiment [3] it was 0.316 µM (active); in experiment [6] it was > 46 µM (inactive); in experiment [7] it was > 46 µM (inactive); in experiment [9] it was 5.01 µM (active). Also, the activity change, negative = inhibition in experiment [2] was -6.59% (inactive); in [4], -4.97% (inactive); in [13], 4.96% (inactive). Besides, in experiment [5], the activity, negative = inhibition was 0.807% (inactive). The molecule was called inactive in experiment [8], in [11] and in [12]. Moreover, the Potency result in experiment [10], in experiment [14] and in [15] was “inactive” in each case. Moreover, the max response in experiment [13] (setting [19]) is 9.53%; in experiment [13] (setting [20]), 19.3%.

As to `CN1CCN(c2cc(-c3ccccc3C(F)(F)F)ncn2)CC1`, the Potency in [1] was > 11.4 µM (inactive); in experiment [3], 12.6 µM (active); in experiment [6] it was > 46 µM (inactive); in experiment [7] it was > 46 µM (inactive). In addition, the activity change, negative = inhibition was 8.33% (inactive) in experiment [2], -29.9% (inactive) in experiment [4] and 9.46% (inactive) in experiment [13]. Besides, the activity, negative = inhibition in experiment [5] is 8.15% (inactive). Moreover, the result in experiment [8], in experiment [11] and in [12] was inactive. Moreover, the Potency entry in experiment [16], in experiment [14] and in experiment [15] was “inactive” each time. In addition, the max response stood at 20.3% in [13] (setting [19]) and 26.3% in experiment [13] (setting [20]).

Regarding `Cn1c(=O)cnc2cnc(Oc3ccccc3)nc21`, the Potency in experiment [1] is > 11.4 µM (inactive); in experiment [3], 10 µM (active); in experiment [6] it was > 9.22 µM (inactive); in [7] it was > 46 µM (inactive). Further, the activity change, negative = inhibition was 5.77% (inactive) in experiment [2], 4.94% (inactive) in experiment [4] and 3.92% (inactive) in experiment [13]. Besides, the activity, negative = inhibition in [5] was -3.04% (inactive). Besides, in [8], the call was inactive. For the same molecule, the Potency result in experiment [16] and in experiment [15] was “inactive” throughout. Also, the max response came out at 18.8% in experiment [13] (setting [19]) and 25.3% in experiment [13] (setting [20]).

With `CNc1cc(-c2c(C)noc2C)ncn1`, the Potency in [1] is > 11.4 µM (inactive); in experiment [3], 5.01 µM (active); in [6] it was > 46 µM (inactive); in experiment [7], > 46 µM (inactive); in experiment [17], 3.16 µM (active). Moreover, the activity change, negative = inhibition was 25.4% (inactive) in experiment [2], 3.01% (inactive) in [4] and 4.96% (inactive) in experiment [13]. In addition, the activity, negative = inhibition in experiment [5] was 27.1% (inactive). In addition, the outcome in experiment [8] was inactive. Also, the Potency result in experiment [16], in [14] and in [15] was “inactive” throughout. The max response in experiment [13] (setting [19]) worked out at 25.8%; in [13] (setting [20]), 27.2%.

For `COc1cccc(-c2nccc(NCc3cccc(C)c3)n2)c1`, the Potency in experiment [1] is > 11.4 µM (inactive); in [3], 0.316 µM (active); in [6], > 46 µM (inactive); in experiment [7] it was > 46 µM (inactive); in experiment [9] it was 3.98 µM (active); in [18], 6.31 µM (active). Also, the Potency in experiment [14] is 35.5 µM (active). In addition, the activity change, negative = inhibition is -15.4% (inactive) in experiment [2], -2.73% (inactive) in [4] and 7.01% (inactive) in experiment [13]. Besides, the activity, negative = inhibition in [5] is -25.6% (inactive). Moreover, the molecule was called inactive in experiment [8], in [11] and in experiment [12]. Further, the Potency result in [16], in experiment [10] and in experiment [15] was “inactive” each time. Moreover, the figures for the max response in [13] (setting [19]) and in experiment [13] (setting [20]) were -6.39% and -3.6%, respectively.

Turning to `CNc1ccnc(-c2ccccc2CN(C)C)n1`, the Potency in experiment [1] is > 11.4 µM (inactive); in experiment [3] it was 12.6 µM (active); in experiment [6], > 46 µM (inactive); in experiment [7], > 46 µM (inactive). Besides, the activity change, negative = inhibition is -3.79% (inactive) in experiment [2], -12.6% (inactive) in [4] and 2.03% (inactive) in [13]. The activity, negative = inhibition in experiment [5] was -6.7% (inactive). The result in experiment [8], in experiment [11] and in experiment [12] was inactive. Besides, the Potency result in [16], in experiment [14] and in experiment [15] was “inactive” in each case. The max response in [13] (setting [19]) was -5.53%; in experiment [13] (setting [20]) it was 2.14%.
